According to ChEMBL document CHEMBL3988442, “University of Dundee, Small-Polar-MMV Screening Library” (2021):
About 13,000 (27%) of roughly 48,000 compounds showed an effect of 50% or more. This is one part of the list.

Each compound was assayed on Wolbachia pipientis (assay: Anti-Wolbachia Cell-Based Screen). Conditions: 5 µM.
Format: functional
Design: scale not given: in the data most compounds retested in dose-response had high values

Structure (SMILES) | Percent Effect
Cn1ccnc1CN1CCC2(CC1)CC(N1CCCC1)c1ccccc12 (centres undefined) | 116.8%
COc1ccc(NC(C)C(=O)N2CCCC2)cn1 (centres undefined) | 2.582%
CCOc1ccccc1C(N)CC(C)C (centres undefined) | -6.989%
c1ccc(Cc2noc(-c3ccc(NCC4COCCO4)nc3)n2)cc1 (centres undefined) | 114.1%
CC(NC(=O)C1CCCC1)c1nncn1C(C)C (centres undefined) | 0%
CC1=CCN(C(=O)Nc2ccccc2N2CCOC2=O)CC1 | 8.909%
Cc1ccnc(OCC(=O)N2CCN(c3ncccn3)CC2)n1 | 1.434%
COCCN(Cc1ccc(F)cc1Cl)C(=O)c1cccc[n+]1[O-] | -30.73%
NC(=O)CC1CCN(C(=O)NCC2(c3ccccc3F)CC2)CC1 | 3.443%
CC(C)(C)c1ncc(C(=O)NCCNC(=O)c2cccs2)s1 | 110.8%
CCN(CC1CCOC1)C(=O)Nc1ccc(OC)nc1 (centres undefined) | 9.48%
CCC(=O)N1CC[C@@H]2[C@H](CC1)N(Cc1cccc(C)n1)CCS2(=O)=O.O=C(O)C(F)(F)F | -0.9694%
COc1ccccc1[C@@H]1CN(CC(=O)N2CCCCC2)C[C@H]1C(=O)O | -14.69%
CC(C)NC(=O)N1Cc2nccn2CC(CN2CCCC2)C1.O=C(O)C(F)(F)F (centres undefined) | 12.37%
Cc1ccc2c(c1)CCC21CCN(CCO)CC1 | 9.958%
COc1cc2cc3c(nc2cc1OC)OCCN(Cc1ccco1)C3 | 100%
CCN1CCN(C(=O)C2CCOC2)c2ccccc21 (centres undefined) | 120.4%
CC(C)Cn1ccnc1CNC(=O)NC(C)c1nccs1 (centres undefined) | -12.96%
CN(C)C(=O)N[C@@H]1CN(Cc2ccc3c(c2)OCO3)[C@@H]2CCCO[C@@H]21.O=C(O)C(F)(F)F | -22.69%
Cn1cc(C2CC(=O)NC23CCN(C(=O)Cc2ccccn2)CC3)cn1.O=C(O)C(F)(F)F (centres undefined) | 105.4%
Cc1ccccc1C1CCN(C(=O)CCNC(=O)C(C)(C)C)C1 (centres undefined) | -3.334%
O=C(CN1CCc2c(ncn2C2CC2)C1)NC1CCN(C2CC2)CC1 | 121.2%
Cc1cccc(C(=O)N(CC(=O)O)CC(C)C)c1 | 94.29%

Structure (SMILES) | Percent Effect
CC(C)N(Cc1ccc(C#N)cc1)C(=O)NCCNc1ncccn1 | -6.799%
COc1cc(CNCCNC(=O)c2ccc(O)cc2)ccc1SC | -8.251%
CC(C)NC(=O)N1CCN2C(=O)OC[C@H]2C1 | -2.318%
COc1ccc2cc(C3CN(C(=O)COC(C)C)CCO3)ccc2c1 (centres undefined) | -0.3239%
CCNc1ncc(C(=O)N[C@H](C(N)=O)c2ccccc2)cn1 | 7.272%
Cc1ccnn1CCC(=O)N(Cc1ccsc1)CC(C)C | 6.512%
COCC(=O)NCC(Cc1cccc(F)c1)n1cccc1 (centres undefined) | 5.07%
CCc1csc(CNc2nc3c(s2)c(C)nn3C)n1 | -26.31%
CC(C)CN1CC(C(=O)N(C)CCc2cn[nH]c2)CC1=O (centres undefined) | -9.129%
FC(F)(F)CCN(Cc1ccon1)C1CCCC1 | 5.052%
CCS(=O)(=O)CC(=O)Nc1cc(-c2cccc(F)c2F)n[nH]1 | 100.6%
CC(Cn1ccnc1)NC(=O)C1(c2ccc(F)cc2)CC1 (centres undefined) | 6.075%
CCc1c(C(=O)N2CCC(CC(N)=O)CC2)cnn1C(C)(C)C | 114.3%
O=C(Nc1nnc(C2CC2)s1)NC1CCOc2ccccc21 (centres undefined) | -5.522%
Cc1noc([C@H]2C[C@H]3OCC[C@H]3N(Cc3scnc3C)C2)n1.O=C(O)C(F)(F)F.O=C(O)C(F)(F)F | -0.107%
Cc1ccn(-c2ccc(NCc3ccccc3F)nn2)n1 | -4.619%
Cc1cccc(CN2CCC3(CC2)CC(Oc2cccnc2)C3)n1.O=C(O)C(F)(F)F.O=C(O)C(F)(F)F | -6.69%
Cn1cccc1C(=O)N1CCC2(CCCN2S(C)(=O)=O)CC1 | -6.458%
COCc1nc(CN2CCOC(CN(C)c3cccnn3)C2)cs1 (centres undefined) | 6.806%
O=C(N1CCCC1)N1CCC(c2nccn2Cc2cscn2)CC1 | -4.277%
Cc1[nH]c2ccccc2c1CCNC(=O)N1CCC2(C1)OCCO2 | 5.663%
O=C(O)C(F)(F)F.O=S(=O)(C1CC1)N1C[C@H]2CCC[C@@]2(COc2ccccn2)C1 | 2.736%
Cc1nc(CN(C)C2CCN(Cc3cnc(C)s3)C2)no1 (centres undefined) | 106.5%

Structure (SMILES) | Percent Effect
Cc1ccccc1SC1CCN(C(=O)C2CNCC(=O)N2)CC1 (centres undefined) | -16.36%
CCCOC1CCCN(C(=O)c2[nH]nc(C)c2Br)C1 (centres undefined) | -6.367%
CC(C)CSc1ccc(-n2cccn2)nn1 | -15.59%
COCCNC(=O)C(C)n1nc(-c2ccco2)cc(N)c1=O (centres undefined) | 94.6%
O=C(NCc1cc[nH]n1)N1CCN(c2ccccc2Cl)CC1 | 14.41%
O=C(CN1CCN(c2ncnc3c2CCNCC3)CC1)N1CCCCC1 | -2.249%
COCCNC(=O)C1CN(C(N)=O)Cc2ccnn2C1 (centres undefined) | 100.3%
CN1C(=O)C2(CCN(CC3CCC3)C2)c2ccccc21.O=C(O)C(F)(F)F (centres undefined) | 10.05%
CC(C)Nc1nc2c(cc1C(=O)O)CCN(Cc1ccsc1)CC2.O=C(O)C(F)(F)F.O=C(O)C(F)(F)F | 98.93%
CS(=O)(=O)N1CC[C@@H]2[C@@H](CCC(=O)N2CCC2=CCCCC2)C1 | -15.08%
O=C(NCC1CC1)C1CN(C(=O)Cc2cccs2)CC12CCOCC2 (centres undefined) | 5.816%
O=C(CCCc1ccccn1)N1CCOc2ccc(F)cc21 | -6.681%
COCC(=O)Nc1ccc(Sc2nncn2C)c(Cl)c1 | 2.363%
O=C1CC(c2ccc(F)cc2)Cc2[nH]c(=O)c(C(=O)O)cc21 (centres undefined) | -7.153%
CC(C)[C@H]1CN(C(=O)CO)C[C@@H]1N(C)C | 109.8%
CN(CCCC1CCCC1)C(=O)c1cc(CN2CCC(O)CC2)on1 | -12.63%
Cc1ccccc1OCCCNC(=O)C1(C)CC(=O)N2C=CC=CC2=N1 (centres undefined) | 112.8%
COc1ccc(F)c(CN2CCCC(O)(CNC3CCCCC3)C2=O)c1 (centres undefined) | -6.817%
CCCc1cc(C(=O)N[C@@H](CO)[C@@H](O)c2ccccc2)n(C)n1 | 130.2%
CCS(=O)(=O)N1Cc2ccnn2CC(c2nc(C)no2)C1 (centres undefined) | -5.084%
Cc1ncc2c(c1CNC(=O)C1(c3ccc(F)cc3)CC1)CCNC2 | 13.15%
O=C1NCCCCC1SCc1coc(-c2cccc(F)c2)n1 (centres undefined) | -23.71%
Cc1cccc(C(C(=O)N2CC(c3ccccn3)C2)N(C)C)c1 (centres undefined) | -0.3127%
